5 molecules from PubChem BioAssay AID1347044 (National Center for Advancing Translational Sciences (NCATS), 2019) can be followed below.

In all, about 1,400 compounds went through this assay and about 1,100 (79%) were called active. Another 20% or so got no clear call; they are omitted. Calls come from the whole dose curve. So high a share suggests a set chosen from earlier hits. Not all results are given here.
Potency is the fitted concentration of half-maximal effect.

Sequence of Atrial natriuretic peptide receptor 1 (Homo sapiens) (P16066 whole entry, looked up, the tested form may be a part): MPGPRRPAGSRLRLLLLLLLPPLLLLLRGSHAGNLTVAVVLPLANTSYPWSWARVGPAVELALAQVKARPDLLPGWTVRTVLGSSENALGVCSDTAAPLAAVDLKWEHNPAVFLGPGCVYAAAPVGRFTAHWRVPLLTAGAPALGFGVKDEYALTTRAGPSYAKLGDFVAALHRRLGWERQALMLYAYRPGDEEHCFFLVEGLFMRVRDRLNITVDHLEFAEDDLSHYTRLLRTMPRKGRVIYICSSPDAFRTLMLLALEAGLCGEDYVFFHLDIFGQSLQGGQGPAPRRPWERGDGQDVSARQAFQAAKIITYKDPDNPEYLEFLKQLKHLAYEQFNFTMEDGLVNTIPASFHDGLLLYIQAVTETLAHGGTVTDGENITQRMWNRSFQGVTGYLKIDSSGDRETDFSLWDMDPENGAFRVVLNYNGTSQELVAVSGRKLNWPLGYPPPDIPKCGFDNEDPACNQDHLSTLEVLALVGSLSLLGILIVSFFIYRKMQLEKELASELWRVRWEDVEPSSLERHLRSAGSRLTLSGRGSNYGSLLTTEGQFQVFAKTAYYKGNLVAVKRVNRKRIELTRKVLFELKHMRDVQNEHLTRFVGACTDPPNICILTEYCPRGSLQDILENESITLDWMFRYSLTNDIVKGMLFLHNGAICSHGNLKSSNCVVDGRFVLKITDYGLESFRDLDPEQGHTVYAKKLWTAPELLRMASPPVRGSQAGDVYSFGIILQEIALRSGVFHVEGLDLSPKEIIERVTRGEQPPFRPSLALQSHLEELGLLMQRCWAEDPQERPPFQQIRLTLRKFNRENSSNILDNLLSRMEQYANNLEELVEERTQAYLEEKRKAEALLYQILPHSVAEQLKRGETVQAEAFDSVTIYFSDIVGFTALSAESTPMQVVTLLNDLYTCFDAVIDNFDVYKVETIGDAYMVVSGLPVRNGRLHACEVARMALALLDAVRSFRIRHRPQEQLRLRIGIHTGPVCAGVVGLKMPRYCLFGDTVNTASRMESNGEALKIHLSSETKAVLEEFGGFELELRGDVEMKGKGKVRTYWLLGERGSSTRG

The target in this experiment is Atrial natriuretic peptide receptor 1 (Homo sapiens) (UniProt P16066). Briefly: Natriuretic polypeptide receptor (hNpr1) antagonism - Confirmation. Note: nearly all actives have a fitted effect of over 70% in size. The note with it: HEK293 hNpr1 cGMP GloSensor luminescence, ANP-stimulated. The method, then:
In order to identify small molecular compounds that inhibit the hNpr1 receptor we developed a high-throughput assay to measure inhibition of the guanylate cyclase activity of the receptor. cGMP production was measured using a circular permutated Firefly luciferase (FLuc) enzyme functionally linked to the cGMP binding domain of human phosphodiesterase 5 (GloSensor technology pGS-40F, (Fan, F. et al. 2008). The cGMP-sensor was expressed in human embryonic kidney 293 (HEK-293) cells and FLuc activity was measured after stimulation with hNrp agonist peptide. hNrp agonists activates the receptor's associated guanylyl cyclase (GC) domain producing cGMP which then binds to the GloSensor resulting in FLuc activation, the enzymatic activity of which can be measured as bioluminescence with addition of luciferin substrate. A cytotoxicity counter-screen using the HEK-hNpr1-cGMP-sensor cells was also performed on the follow-up compounds. F. Fan, B. F. Binkowski, B. L. Butler, P. F. Stecha, M. K. Lewis, K. V. Wood, Novel genetically encoded biosensors using firefly luciferase. ACS Chem Biol 3, 346-351 (2008).
PROTOCOL TABLES (as described by Inglese J, Shamu CE and Guy RK. 2007) SEQUENCE No. (e.g., 1, 2, 3, etc.); PARAMETER (e.g., Cells, Incubation, Reagent, etc.); VALUE and DESCRIPTION. GLOSENSOR PROTOCOL 1. Cells. Seed 1500 HEK293 cGMP-sensor cells expressing hNpr1 per well in 4uL into Greiner 1536-well white/solid bottom high base, tissue culture-treated plates. 2. Incubation. Incubate plated cells at 37C in 5% CO2, 95% RH overnight. 3. Reagent. Add 1uL per well GloSensor reagent from Promega (2% final concentration) or CO2 independent media vehicle control to respective columns of Greiner 1536-well plates. 4. Incubation. Incubate plated cells at room temperature for 2 h, protect from light. 5. Compounds. Library compounds and A-71915 control added at 23 nL per well, transferred by Pin Tool. 6. Incubation. Incubate plated cells for 30 min. at room temperature, protect from light. 7. Detector. GloSensor baseline pre-read luminescence measured using CCD-based camera (Viewlux). 8. Compound. Add 1uL of hNppA peptide to 0.1 nM final concentration to stimulate hNpr1 or CO2 independent media as vehicle control. 9. Incubation. Incubate treated cells at room temperature for 20 min., protect from light. 10. Detector. GloSensor post-hNppA luminescence measured using CCD-based camera (Viewlux). NOTES (numbers refer to Sequence numbers above) 1. HEK293 cells expressing hNpr1 and GIP/pGS-40F grown to 85-95% confluence (48-72 h) in T175 culture flasks (CO2 independent media supplemented with 10% FBS, 1% Pen/Strep antibiotics and 1 ug/mL puromycin). Trypsinize and harvest cells from T175 culture flasks and filter through 40 um cell strainer. Cells counted with Invitrogen Countess (30,000,000 - 50,000,000 cells/flask). Cells diluted to a final concentration of 375 cells/uL in CO2 independent media and a Millipore multidrop used to dispense 1500 cells per well (4uL/well) into 13 1536-well Greiner White/Solid bottom, high base tissue-culture treated (TC) plates and one Aurora 1536-well Black/Clear bottom, low base, TC plate (for visual inspection of cell health throughout the duration of the assay). 2. Cells incubated overnight at ambient temperature, 24 h. at 37C in 95% RH incubator protected from light, covered with metal lid with gas-exchange holes. 3. […]
Consider `COc1cc2c(cc1Oc1cccc(N(C)C)c1)NC(=O)C21CCN(Cc2ccccn2)CC1`, for which the Potency was 21.7 µM (active).
With `COc1cc2c(cc1Oc1cccc(N(C)C)c1)NC(=O)C21CCN(c2cnccn2)CC1`, the Potency was 21.7 µM (active).
Regarding `CCC(CC)c1cc([C@H]2CN3CC[C@H]2C[C@@H]3CNC(=O)NCc2ccccc2)nc(-c2ccncc2)n1`, the Potency is 19.3 µM (active).
For the molecule `COc1cc2c(cc1OCc1ccncc1)NC(=O)C21CCN(c2ncc(F)cn2)CC1`, the Potency is 39.6 µM (active).
Turning to `COc1cc2c(cc1Oc1cccc(N(C)C)c1)NC(=O)C21CCN(CCC(C)C)CC1`, the Potency was 35.3 µM (active).
